Laboratory results: PubChem BioAssay AID485346 (Sanford-Burnham Center for Chemical Genomics, 2010)
About 10,000 (3%) of roughly 330,000 compounds were called active.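 How the source made its calls: active means inhibition of at least 50% at 8 µM in the primary screen; inactive means the rest.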 Only a selection was taken, and actives are over-represented in it overall.

target: Protein Mdm4 (Homo sapiens) + E3 ubiquitin-protein ligase Mdm2 (Homo sapiens) (UniProt O15151+Q00987); experiment: inhibitors of human Mdm2-MdmX association, primary screen, cell-based, luminescence, split luciferase, SaOS-2, uHTS (AID 485346); details: SaOS-2 split-luciferase Mdm2/MdmX complementation, at 8 µM, hits give high values
Sequence (O15151 whole entry, looked up): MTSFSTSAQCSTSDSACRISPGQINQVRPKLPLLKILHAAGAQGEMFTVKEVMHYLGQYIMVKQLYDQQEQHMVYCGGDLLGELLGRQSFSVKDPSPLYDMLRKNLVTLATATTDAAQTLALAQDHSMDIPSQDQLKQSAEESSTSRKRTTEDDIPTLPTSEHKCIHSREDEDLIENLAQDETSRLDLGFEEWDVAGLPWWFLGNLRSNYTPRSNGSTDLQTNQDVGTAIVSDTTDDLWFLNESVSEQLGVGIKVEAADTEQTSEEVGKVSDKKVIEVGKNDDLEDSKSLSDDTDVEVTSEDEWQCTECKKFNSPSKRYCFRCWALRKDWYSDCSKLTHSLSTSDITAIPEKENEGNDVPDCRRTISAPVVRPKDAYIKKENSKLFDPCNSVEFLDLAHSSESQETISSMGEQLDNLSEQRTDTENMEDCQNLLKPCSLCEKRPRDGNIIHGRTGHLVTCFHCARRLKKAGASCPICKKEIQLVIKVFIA
Sequence (Q00987 whole entry, looked up): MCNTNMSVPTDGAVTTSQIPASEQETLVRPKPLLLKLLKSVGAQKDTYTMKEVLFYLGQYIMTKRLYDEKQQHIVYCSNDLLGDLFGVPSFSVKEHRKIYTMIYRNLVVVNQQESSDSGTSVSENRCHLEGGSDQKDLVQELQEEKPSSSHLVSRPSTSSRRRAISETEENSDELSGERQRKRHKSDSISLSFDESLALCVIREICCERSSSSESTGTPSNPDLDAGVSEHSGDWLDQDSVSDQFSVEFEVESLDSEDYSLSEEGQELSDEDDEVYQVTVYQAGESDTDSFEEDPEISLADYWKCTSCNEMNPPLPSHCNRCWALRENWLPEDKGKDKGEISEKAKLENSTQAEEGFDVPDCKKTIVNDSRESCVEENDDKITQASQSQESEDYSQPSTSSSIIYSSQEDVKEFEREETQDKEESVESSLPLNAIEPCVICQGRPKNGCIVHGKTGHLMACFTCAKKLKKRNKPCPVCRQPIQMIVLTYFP

| SMILES | inhibition |
| --- | --- |
| COc1cccc(N(C(=O)C2COc3ccccc3O2)C(C(=O)NC2CCCCC2)c2ccc(O)cc2)c1 (stereo not drawn) | 5.54% (inactive) |
| COc1ccccc1N(CC(=O)N/N=C(\C)c1ccccc1O)S(=O)(=O)c1ccc(C)cc1 | 52.3% (active) |
| COc1ccc(-n2c(SCC(=O)Nc3sc4c(c3C#N)CCCC4)nnc2-c2ccc(O)cc2)cc1 | 33.8% (inactive) |
| NC(=O)CC(NC(=O)Cc1ccc(Br)cc1)c1ccc(NC2CC3CCC2C3)c([N+](=O)[O-])c1 (stereo not drawn) | 9.79% (inactive) |
| Cc1ccc(CNC(=O)CCCNC(=O)c2ccc(Cl)cc2)n1C | 22.5% (inactive) |
| O=C(CSc1nccn1-c1cccc(F)c1)NC1CCCC1 | 6.79% (inactive) |
| COc1cccc(C2=CC(=O)C[C@H](c3ccc(F)cc3)C2)c1OC | 11.8% (inactive) |
| Cc1ccc(CN2CC(C(=O)N3CCN(S(=O)(=O)c4ccccc4)CC3)CC2=O)cc1 (stereo not drawn) | -7.06% (inactive) |
| COCCN1C(=O)N[C@@H](c2ccccc2)C(C(=O)OC)=C1C | -16.5% (inactive) |
| CCOC(=O)c1c(-c2ccc(C)cc2)csc1/N=C(\C)C1=C(O)c2ccccc2C1=O | 63.4% (active) |
| O=C(CNC(=O)c1ccccc1F)OCC(=O)c1c[nH]c2ccccc12 | 6.82% (inactive) |
| O=c1[nH]cccc1-c1nc2ccccc2n1Cc1ccc(Cl)cc1 | -9.95% (inactive) |
| O=c1c2cc(Br)ccc2nc(-c2cccc(Cl)c2)n1O | 40.4% (inactive) |
| c1ccc(-c2cc(-c3ccccc3)[nH]n2)cc1 | -145% (inactive) |
| CCOc1ccc(C(C)C)cc1S(=O)(=O)n1nc(C)cc1C | 13.1% (inactive) |
| Cc1ccc(S(=O)(=O)Nc2ccc3ncccc3c2)cc1 | 19.7% (inactive) |
| Cc1ccc(CNC(=O)C2CCN(S(=O)(=O)c3ccc4nc5c(c(C(=O)O)c4c3)CC(C)CC5)CC2)cc1 (stereo not drawn) | 6.94% (inactive) |
| NC(=O)Cc1nc2scc(-c3ccc(Cl)cc3)c2c(=O)[nH]1 | -0.903% (inactive) |
| COc1ccccc1N1CCN(C(=O)c2cc(=O)c3cc(C)ccc3o2)CC1 | 40.1% (inactive) |
| Cc1ccc(CNC(=O)c2c(-c3ccccc3)noc2C)cc1 | -12.1% (inactive) |
| CC(C)n1cnc2c(Nc3cccc(Cl)c3)nc(N(CCO)CCCO)nc21 | 88.9% (active) |

| SMILES | inhibition |
| --- | --- |
| CN(C)CCn1c2c(c(SCC(=O)Nc3ccccc3C(F)(F)F)nc1=O)CCCC2 | 18.8% (inactive) |
| CC(C)(C)c1ccc(/C=C/C(=O)Nc2ncccn2)cc1 | -199% (inactive) |
| CCOc1ccc(C(C)=O)cc1COC(=O)CNC(=O)c1cccs1 | 26.9% (inactive) |
| CCC(C)NC(=O)c1cc(Cl)ccc1OC (stereo not drawn) | 2.55% (inactive) |
| CN(C)CCCn1c(=O)n(Cc2ccccc2)c(=O)c2c3c(sc21)CCCCC3 | 61.8% (active) |
| O=C(CC(O)(C(F)(F)F)C(F)(F)F)Nc1ccc(Cl)c(Cl)c1 | 83.5% (active) |
| COc1ccc(CCN(C)C(=O)C23CC4CC(CC(Cl)(C4)C2)C3)cc1OC | 27.9% (inactive) |
| CC(=NCC1CCCO1)c1c(O)[nH]c(=O)[nH]c1=O (stereo not drawn) | 60.2% (active) |
| COc1cc(NS(=O)(=O)c2ccc(NC(=O)c3ccc(S(=O)(=O)N4CCCCC4)cc3)cc2)ncn1 | 13.5% (inactive) |
| CCCCN(CCCC)CC(O)Cn1c2ccccc2c(=O)c2ccccc21 (stereo not drawn) | 18.6% (inactive) |
| Cc1cccc(NC(=O)c2ccc(S(=O)(=O)N(C)CC3CCCO3)cc2)c1C (stereo not drawn) | 17.9% (inactive) |
| O=C(Nc1cccc(O)c1)c1ccc(C(=O)c2ccccc2)o1 | -23.5% (inactive) |
| O=S(=O)(c1cccs1)N1CCN(CCOc2ccccc2)CC1 | 14.3% (inactive) |
| CCCCN(C(=O)C1=NN(c2cc(C)ccc2C)C(=O)CC1)c1c(N)n(CCC)c(=O)[nH]c1=O | 4.43% (inactive) |
| O=C(C1CC(=O)N(C2CCCC2)C1)N1CCN(c2cccc(C(F)(F)F)c2)CC1 (stereo not drawn) | 4.03% (inactive) |
| O=C(CNS(=O)(=O)c1cccc(C(F)(F)F)c1)Nc1ccccc1F | -4.5% (inactive) |
| Cc1nnc2n1N=C(c1ccccc1)CS2 | 17.5% (inactive) |
| Cc1cccn2c(=O)c3cc(C(=O)NCC4CCCO4)c(=N)n(Cc4ccc(F)cc4)c3nc12 (stereo not drawn) | 19.6% (inactive) |
| COc1ccccc1N1CCN(/N=C/c2ccc(O)cc2O)CC1 | 16.1% (inactive) |
| CCN(CC(=O)Nc1ccc(OC)cc1)C(=O)CSCc1ccc(C)cc1 | 20.5% (inactive) |
| O=C(CCCN1C(=O)/C(=C/c2cccs2)SC1=S)Nc1ccc(O)cc1 | 62.6% (active) |

| SMILES | inhibition |
| --- | --- |
| Cc1ccc(S(=O)(=O)CC(=O)Nc2nnc(C)s2)cc1 | 7.87% (inactive) |
| CCOc1ccc(CN2CCN(Cc3c[nH]c4ccccc34)CC2)cc1 | 20.2% (inactive) |
| O=C1/C(=C\c2ccccc2Cl)SC(=S)N1CCC(=O)N1CCCc2ccccc21 | 99.5% (active) |
| CCOCc1nnc(NC(=O)CCC2CCCCC2)s1 | 15.7% (inactive) |
| CC(C)=CC(=O)Nc1nnc(-c2ccc(F)cc2)s1 | 80% (active) |
| Oc1[nH]c2ccc(Br)cc2c1N=Nc1nn[nH]n1 | 13.6% (inactive) |
| COc1ccc(C(=O)COC(=O)c2nn(C)c(=O)c3ccccc23)c(OC)c1 | 3.83% (inactive) |
| COc1ccccc1NC(=O)C1CCN(C(=O)c2ccc(C(C)(C)C)cc2)CC1 | 28.8% (inactive) |
| Cc1cccc(N(CC(=O)N=Nc2c(O)[nH]c3ccccc23)S(C)(=O)=O)c1C | -22.1% (inactive) |
| COC(=O)c1ccc(NC(=O)c2ccccc2NS(=O)(=O)c2ccccc2)cc1 | 36.9% (inactive) |
| CCOC(=O)N1CCN(C(=O)c2ccc(S(=O)(=O)c3ccc(C)cc3)c(NC(C)=O)c2)CC1 | 50.8% (active) |
| O=C(CCl)Nc1cccc(CP(=O)(c2ccccc2)c2ccccc2)c1 | 96.3% (active) |
| COc1cccc(/C=N/NC(=O)c2[nH]nc3c2CCc2ccccc2-3)c1O | 74.6% (active) |
| COC(=O)C1CCN(C(=O)NC2CC(=O)N(c3ccc4c(c3)OCCO4)C2)CC1 (stereo not drawn) | -29.9% (inactive) |
| CCOC(=O)Nc1ccc2c(c1)N(C(=O)CCN1CCN(CCO)CC1)c1ccccc1CC2 | -8.36% (inactive) |
| Cc1cccc(N2O[C@H]3C=CC2CCCC3)n1 | 15.6% (inactive) |
| Cc1cc(C(=O)O)c(S(C)(=O)=O)s1 | 24.5% (inactive) |
| COc1ccc2c(c1)C(=C(C#N)C#N)C(=O)N2CCc1ccccc1 | 8.08% (inactive) |
| CCC(C)NC(=O)c1nn(C)c(=O)c2ccccc12 (stereo not drawn) | 0.304% (inactive) |
| COc1ccc(C2=NN(C(=O)c3ccccc3C(=O)O)C(c3ccccc3O)C2)cc1 (stereo not drawn) | -30.7% (inactive) |
| COc1ccc(-c2nn(C)c(=O)c3ccccc23)cc1NC(=O)COc1ccccc1 | 70.8% (active) |
